Test results taken from PubChem BioAssay AID1159580 (chemical genetic matrix, 2015).
Among all 5,500 compounds or so, about 2,000 (36%) were called active. About 18% were inconclusive and are not listed. Rule as the data show it: active = normalized growth mostly below about 0.91 (no sharp cut-off); inconclusive = no clear call, values can overlap the other calls; inactive = mostly above about 0.92. This is one part of the list.

Test: chemical genetic growth profiling, strain panel (AID 1159580);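 also: tested at 20 µM; growth read once vehicle control cultures reached saturation at 30 °C; 1 = growth at the plate median or of vehicle wells; lower values mean less growth of the strain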
Details: growth OD
[1] = S. cerevisiae deletion strains, locus YDL101C, strain DUN1, hits give low values
[2] = S. cerevisiae deletion strains, locus YHR030C, strain SLT2, hits give low values

Measured: normalized growth

COc1cc(NC(=O)Nc2ccc(OC(F)(F)F)cc2)cc(C(F)(F)F)c1
inactive: S. cerevisiae deletion strains, locus YAL013W, strain DEP1, hits give low values 0.987 | S. cerevisiae deletion strains, locus YBR229C, strain ROT2, hits give low values 0.987 | [1] 0.997 | S. cerevisiae deletion strains, locus YDL134C, strain PPH21, hits give low values 1.01 | S. cerevisiae deletion strains, locus YDR150W, strain NUM1, hits give low values 0.971 | S. cerevisiae deletion strains, locus YEL061C, strain CIN8, hits give low values 0.961 | S. cerevisiae deletion strains, locus YGR078C, strain PAC10, hits give low values 0.984 | [2] 0.895 | S. cerevisiae deletion strains, locus YHR087W, strain rtc3, hits give low values 0.984 | S. cerevisiae deletion strains, locus YJL187C, strain SWE1, hits give low values 1.01 | S. cerevisiae deletion strains, locus YJR043C, strain POL32, hits give low values 0.999 | S. cerevisiae deletion strains, locus YJR075W, strain HOC1, hits give low values 1 | S. cerevisiae deletion strains, locus YLR039C, strain RIC1, hits give low values 0.895 | S. cerevisiae deletion strains, locus YLR058C, strain SHM2 (second series), hits give low values 1 | S. cerevisiae deletion strains, locus YLR085C, strain ARP6, hits give low values 0.951 | S. cerevisiae deletion strains, locus YLR262C, strain YPT6, hits give low values 0.968 | S. cerevisiae deletion strains, locus YML094W, strain GIM5, hits give low values 0.919 | S. cerevisiae deletion strains, locus YMR219W, strain ESC1, hits give low values 1.02 | S. cerevisiae deletion strains, locus YMR263W, strain SAP30, hits give low values 0.991 | S. cerevisiae deletion strains, locus YMR307W, strain GAS1, hits give low values 0.864 | S. cerevisiae deletion strains, locus YNL153C, strain GIM3, hits give low values 0.987 | S. cerevisiae deletion strains, locus YNL298W, strain CLA4 (second series), hits give low values 0.923 | S. cerevisiae deletion strains, locus YNL322C, strain KRE1, hits give low values 1.01 | S. cerevisiae deletion strains, locus YNR030W, strain Alg12, hits give low values 0.935 | S. cerevisiae deletion strains, locus YOL006C, strain TOP1, hits give low values 0.996 | S. cerevisiae deletion strains, locus YPL055C, strain LGE1, hits give low values 0.928 | S. cerevisiae deletion strains, locus YPL241C, strain CIN2, hits give low values 0.893 | S. cerevisiae deletion strains, locus YPR135W, strain CTF4, hits give low values 1 | S. cerevisiae strains, strain wild type, hits give low values 1.01

O=C(Nc1ccc(OC(F)(F)F)cc1)Nc1cncc(C(F)(F)F)c1
inactive: S. cerevisiae deletion strains, locus YAR019C, strain CDC15, hits give low values 0.987 | S. cerevisiae deletion strains, locus YBL105C, strain PKC1, hits give low values 0.995 | S. cerevisiae deletion strains, locus YBR135W, strain CKS1, hits give low values 0.989 | S. cerevisiae deletion strains, locus YBR136W, strain MEC1, hits give low values 0.994 | S. cerevisiae deletion strains, locus YBR160W, strain CDC28, hits give low values 0.993 | S. cerevisiae deletion strains, locus YDL017W, strain CDC7, hits give low values 0.995 | S. cerevisiae deletion strains, locus YDL028C, strain MPS1, hits give low values 0.991 | [1] 1.01 | S. cerevisiae deletion strains, locus YDL108W, strain KIN28, hits give low values 0.988 | S. cerevisiae deletion strains, locus YDL132W, strain cdc53, hits give low values 0.995 | S. cerevisiae deletion strains, locus YDL214C, strain PRR2, hits give low values 0.913 | S. cerevisiae deletion strains, locus YDR052C, strain DBF4, hits give low values 0.989 | S. cerevisiae deletion strains, locus YDR054C, strain cdc34, hits give low values 0.996 | S. cerevisiae deletion strains, locus YDR226W, strain ADK1, hits give low values 0.991 | S. cerevisiae deletion strains, locus YDR477W, strain SNF1, hits give low values 0.943 | S. cerevisiae deletion strains, locus YER123W, strain YCK3, hits give low values 0.884 | S. cerevisiae deletion strains, locus YER133W, strain GLC7, hits give low values 0.93 | S. cerevisiae deletion strains, locus YFL009W, strain cdc4, hits give low values 0.982 | S. cerevisiae deletion strains, locus YFL029C, strain CAK1, hits give low values 0.991 | S. cerevisiae deletion strains, locus YFR003C, strain YPI1, hits give low values 0.999 | S. cerevisiae deletion strains, locus YFR019W, strain FAB1, hits give low values 0.911 | S. cerevisiae deletion strains, locus YFR028C, strain CDC14, hits give low values 0.986 | S. cerevisiae deletion strains, locus YGR040W, strain KSS1, hits give low values 0.941 | S. cerevisiae deletion strains, locus YGR052W, strain FMP48, hits give low values 0.929 | S. cerevisiae deletion strains, locus YGR092W, strain DBF2, hits give low values 0.919 | S. cerevisiae deletion strains, locus YHR079C, strain IRE1, hits give low values 0.824 | S. cerevisiae deletion strains, locus YHR082C, strain KSP1, hits give low values 0.968 | S. cerevisiae deletion strains, locus YHR205W, strain SCH9, hits give low values 0.888 | S. cerevisiae deletion strains, locus YIL147C, strain SLN1, hits give low values 0.996 | S. cerevisiae deletion strains, locus YJL095W, strain BCK1, hits give low values 0.877 | S. cerevisiae deletion strains, locus YJL128C, strain PBS2, hits give low values 0.951 | S. cerevisiae deletion strains, locus YJL157C, strain FAR1, hits give low values 0.923 | S. cerevisiae deletion strains, locus YJR016C, strain ILV3, hits give low values 0.994 | S. cerevisiae deletion strains, locus YJR066W, strain TOR1 (second series), hits give low values 0.88 | S. cerevisiae deletion strains, locus YJR066W, strain TOR1, hits give low values 0.942 | S. cerevisiae deletion strains, locus YKL048C, strain ELM1, hits give low values 0.964 | S. cerevisiae deletion strains, locus YKL067W, strain YNK1, hits give low values 0.916 | S. cerevisiae deletion strains, locus YKL101W, strain HSL1, hits give low values 0.905 | S. cerevisiae deletion strains, locus YKL193C, strain SDS22, hits give low values 0.996 | S. cerevisiae deletion strains, locus YKL203C, strain TOR2, hits give low values 0.964 | S. cerevisiae deletion strains, locus YLR133W, strain CKI1, hits give low values 0.91 | S. cerevisiae deletion strains, locus YLR403W, strain SFP1, hits give low values 0.945 | S. cerevisiae deletion strains, locus YML070W, strain DAK1, hits give low values 0.89 | S. cerevisiae deletion strains, locus YMR001C, strain CDC5, hits give low values 0.998 | S. cerevisiae deletion strains, locus YMR205C, strain PFK2 (second series), hits give low values 0.927 | S. cerevisiae deletion strains, locus YMR277W, strain FCP1, hits give low values 0.992 | S. cerevisiae deletion strains, locus YNL006W, strain LST8, hits give low values 0.99 | S. cerevisiae deletion strains, locus YNL020C, strain ARK1, hits give low values 0.914 | S. cerevisiae deletion strains, locus YNL161W, strain CBK1, hits give low values 0.971 | S. cerevisiae deletion strains, locus YNL183C, strain NPR1, hits give low values 0.915 | S. cerevisiae deletion strains, locus YNL207W, strain RIO2, hits give low values 0.985 | S. cerevisiae deletion strains, locus YNL222W, strain SSU72, hits give low values 0.994 | S. cerevisiae deletion strains, locus YNL307C, strain MCK1 (second series), hits give low values 0.886 | S. cerevisiae deletion strains, locus YOL078W, strain AVO1, hits give low values 0.993 | S. cerevisiae deletion strains, locus YOL136C, strain PFK27, hits give low values 0.882 | S. cerevisiae deletion strains, locus YOR061W, strain CKA2, hits give low values 0.952 | S. cerevisiae deletion strains, locus YOR119C, strain RIO1, hits give low values 0.995 | S. cerevisiae deletion strains, locus YOR231W, strain MKK1, hits give low values 0.865 | S. cerevisiae deletion strains, locus YOR329C, strain SCD5, hits give low values 0.994 | S. cerevisiae deletion strains, locus YPL031C, strain PHO85, hits give low values 0.921 | S. cerevisiae deletion strains, locus YPL153C, strain RAD53, hits give low values 0.928 | S. cerevisiae deletion strains, locus YPL204W, strain HRR25, hits give low values 0.892 | S. cerevisiae deletion strains, locus YPL209C, strain IPL1, hits give low values 0.998 | S. cerevisiae deletion strains, locus YPR025C, strain CCL1, hits give low values 0.994 | S. cerevisiae deletion strains, locus YPR106W, strain ISR1, hits give low values 0.982 | S. cerevisiae deletion strains, locus YPR111W, strain DBF20, hits give low values 0.969 | S. cerevisiae deletion strains, strain NNK1, hits give low values 0.978 | S. cerevisiae deletion strains, strain TSCII, hits give low values 0.983
active: [2] 0.822 | S. cerevisiae deletion strains, locus YLR113W, strain HOG1, hits give low values 0.739 | S. cerevisiae deletion strains, locus YPL256C, strain CLN2, hits give low values 0.763
